Screening results as filed in PubChem BioAssay.
STK33 kin inh = STK33 kinase inhibitors, primary screen, biochemical, luminescence, ADP-Glo, MBP substrate | inhibition, % at 12.5 µM | 27,000 compounds, 0.44% hits; in the data active = inhibition above about 20%; inconclusive = no clear call, values can overlap the other calls
Target sequence (Q9BYT3 whole entry, looked up): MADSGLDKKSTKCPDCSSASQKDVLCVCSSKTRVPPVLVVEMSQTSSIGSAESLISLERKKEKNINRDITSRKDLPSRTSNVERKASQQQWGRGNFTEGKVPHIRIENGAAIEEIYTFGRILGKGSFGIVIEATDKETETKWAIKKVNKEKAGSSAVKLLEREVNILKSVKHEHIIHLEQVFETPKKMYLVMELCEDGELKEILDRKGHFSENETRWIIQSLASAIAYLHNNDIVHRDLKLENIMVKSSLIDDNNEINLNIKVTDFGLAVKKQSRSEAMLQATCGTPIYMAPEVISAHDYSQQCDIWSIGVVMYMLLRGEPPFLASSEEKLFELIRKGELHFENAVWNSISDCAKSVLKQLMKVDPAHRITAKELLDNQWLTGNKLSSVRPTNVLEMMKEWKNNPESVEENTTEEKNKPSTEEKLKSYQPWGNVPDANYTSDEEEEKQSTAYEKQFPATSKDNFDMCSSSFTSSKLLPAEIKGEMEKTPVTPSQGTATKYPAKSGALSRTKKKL
PD-1 reversal = activators reversing PD-1 mediated T-cell inhibition, primary screen, luminescence, primary human CD4 T cells, PD-L1 beads | CellTiter-Glo 96 h | activation, % (no concentration beside the values) | 29,000 tested, under 10 active | AID 2316, 2010; call rule not given here
NOMO-1 viab = NOMO-1 AML cell viability reduction, primary screen, STK33 inhibitor project, CellTiter-Glo luminescence | NOMO-1 AML viability, 72 h | inhibition, % (no concentration beside the values) | 37,000 compounds, 7.5% hits | AID 2330, 2010; in the data active = inhibition above about 80%; inconclusive = no clear call, values can overlap the other calls
Each line names hits and unclear results; the compound was inactive in the other large screens. This is one part of a sample in which hits are shown more often than they occur.

CC(O)c1nc2ccccc2n1CCCOc1ccc(Cl)cc1 (centres undefined)	none
COC(=O)c1cccc(NC(=O)CN(c2ccc(F)cc2)S(C)(=O)=O)c1C	NOMO-1 viab 109 (no result: PD-1 reversal)
O=c1c(O)c(-c2cc(O)c(O)c(O)c2)oc2cc(O)cc(O)c12	STK33 kin inh 36 (no result: PD-1 reversal)
C[C@H](CO)N1C[C@H](C)[C@H](CN(C)CC2CCCCC2)Oc2c(NC(=O)c3ccc(-c4nccs4)cc3)cccc2C1=O	none (no result: STK33 kin inh)
C[C@@H]1CN([C@H](C)CO)C(=O)c2cccc(NC(=O)Nc3ccc(C(F)(F)F)cc3)c2O[C@@H]1CN(C)C(=O)Nc1ccccc1	NOMO-1 viab 105 (no result: STK33 kin inh)
O=C(CCCN1C(=O)c2cccc3cccc(c23)C1=O)Nc1ccccc1C(F)(F)F	none (no result: PD-1 reversal)
O=C(CC1(O)C(=O)N(Cc2cccc3ccccc23)c2ccccc21)c1ccccn1 (centres undefined)	NOMO-1 viab 111.5
C[C@@H]1O[C@@H](O[C@H]2[C@H](O[C@H]3[C@H](O)[C@@H](C(=O)O)O[C@@H](O[C@H]4CC[C@@]5(C)C(CC[C@]6(C)C5CC[C@]57OC[C@@]8(CCC(C)(C)CC85)[C@H](O)C[C@]76C)C4(C)C)[C@@H]3O[C@@H]3O[C@H](CO)[C@@H](O[C@@H]4OC[C@@H](O)[C@H](O)[C@H]4O)[C@H](O)[C@H]3O)O[C@H](CO)[C@H](O)[C@@H]2O)[C@H](O)[C@H](O)[C@H]1O (some centres undefined)	none
C[C@@H]1CN([C@H](C)CO)C(=O)Cc2cc(NC(=O)Nc3cccc4ccccc34)ccc2O[C@@H]1CN(C)Cc1ccncc1	none
COc1cc(C(=O)NC(=S)Nc2cccc(-c3nc4ncccc4o3)c2C)cc(OC)c1OC	none
COc1ccc(NC(=O)Nc2ccc3c(c2)CC(=O)N([C@@H](C)CO)C[C@H](C)[C@H](CN(C)Cc2ccc(-c4ccccc4)cc2)O3)cc1	NOMO-1 viab 128.2
O=C(O)c1oc(C(=O)O)c(OCc2ccccc2)c1OCc1ccccc1	none (no result: STK33 kin inh)
COc1cccc(NC(=O)c2ccc(NCc3cccnc3)c([N+](=O)[O-])c2)c1	none (no result: PD-1 reversal)
C=C1[C@@H]2CC[C@H]3[C@]4(C)C[C@H](O)C[C@@H](C(=O)OC)[C@H]4CC[C@]3(C2)[C@H]1O	none
C[C@H](CO)N1C[C@H](C)[C@H](CN(C)Cc2ccc(C(F)(F)F)cc2)Oc2c(NC(=O)Nc3ccccc3)cccc2C1=O	none (no result: STK33 kin inh, PD-1 reversal)
Cc1ccc(-c2cc(C(F)(F)F)n3nc(C(=O)NCc4cc(C)n(C)n4)cc3n2)cc1C	none
CC(C)(CO)NC(=O)c1sc2ccccc2c1Cl	none (no result: STK33 kin inh)
Cc1ccc(C(=O)CC2(O)C(=O)N(CC(N)=O)c3ccccc32)s1 (centres undefined)	none
Cc1c(Cl)cccc1NC(=O)CCC(=O)O	none (no result: PD-1 reversal)
Cc1cc(C(=O)O)nn1-c1ccccc1	none (no result: STK33 kin inh)
C[C@@H]1CN([C@H](C)CO)C(=O)Cc2cc(NC(=O)Nc3ccc(F)cc3)ccc2O[C@@H]1CN(C)Cc1ccc(-c2ccccc2)cc1	none
COc1c(O)cc2c(c1O)C(=O)OC(C)C2O (centres undefined)	none
COc1ccc(S(=O)(=O)Nc2ccc3c(c2)CC(=O)N([C@@H](C)CO)C[C@@H](C)[C@@H](CN(C)Cc2ccc(C(F)(F)F)cc2)O3)cc1	NOMO-1 viab 94.8
CCC(=O)OCC(=O)[C@@]1(OC(=O)CC)[C@@H](C)CC2C3CCC4=CC(=O)C=C[C@]4(C)C3(F)[C@@H](O)C[C@@]21C (some centres undefined)	none (no result: PD-1 reversal)
C[C@@H]1CN([C@H](C)CO)C(=O)c2cccc(NS(=O)(=O)c3ccc(Cl)cc3)c2O[C@H]1CN(C)Cc1ccc(C(=O)Nc2ccccc2N)cc1	none (no result: STK33 kin inh)
COc1ccc(-c2cc(C(F)(F)F)n3nc(C(=O)NCCN4CCOCC4)c(Br)c3n2)cc1	none (no result: PD-1 reversal)
O=C(SCc1cccs1)c1csc(C2COc3ccccc3O2)n1 (centres undefined)	none (no result: STK33 kin inh)
C[C@@H]1CN([C@H](C)CO)C(=O)c2cccc(NS(=O)(=O)c3cccs3)c2O[C@@H]1CN(C)Cc1ccc(C(=O)Nc2ccccc2N)cc1	NOMO-1 viab 138 (no result: STK33 kin inh)
Cc1ccc(S(=O)(=O)N(C)C[C@@H]2Oc3ccc(NC(=O)Nc4ccc(F)cc4)cc3C(=O)N([C@@H](C)CO)C[C@H]2C)cc1	none
C[C@@H]1CN([C@@H](C)CO)C(=O)c2cccc(NC(=O)c3ccc(-c4nccs4)cc3)c2O[C@H]1CN(C)Cc1ccccc1	NOMO-1 viab 88 (no result: STK33 kin inh)
C[C@@H]1CN([C@@H](C)CO)C(=O)Cc2cc(NC(=O)Nc3ccccc3)ccc2O[C@@H]1CN(C)Cc1ccccc1	none
COc1ccc(N(C(C)C(=O)Nc2ccccc2Cl)S(C)(=O)=O)cc1 (centres undefined)	none
C[C@@H]1CCCCO[C@@H](CN(C)C(=O)Nc2ccc(C(F)(F)F)cc2)[C@@H](C)CN([C@H](C)CO)C(=O)c2cc(NS(=O)(=O)c3cccs3)ccc2O1	NOMO-1 viab 114
CC(C)(C)c1ccc(NC(=O)c2cnccn2)cc1	none (no result: STK33 kin inh)
C[C@H](CO)N1C[C@H](C)[C@H](CN(C)Cc2ccc(-c3ccccc3)cc2)Oc2ccc(NC(=O)Nc3cccc4ccccc34)cc2CC1=O	none
COc1ccc([N+](=O)[O-])cc1NC(=O)C(C)N(c1ccc(C)cc1)S(C)(=O)=O (centres undefined)	NOMO-1 viab 111.8
C[C@@H]1CN([C@H](C)CO)C(=O)c2cccc(N(C)C)c2O[C@@H]1CN(C)Cc1ccc(C(=O)Nc2ccccc2N)cc1	NOMO-1 viab 127 (no result: STK33 kin inh)
C[C@@H]1CN([C@H](C)CO)C(=O)c2cc(NC(=O)Nc3ccc(C(F)(F)F)cc3)ccc2O[C@@H]1CN(C)Cc1ccc(Oc2ccccc2)cc1	NOMO-1 viab inconclusive (no result: STK33 kin inh)
COc1ccc(S(=O)(=O)N(C)C[C@H]2Oc3ccc(NC(=O)Nc4ccc(C(F)(F)F)cc4)cc3C(=O)N([C@H](C)CO)C[C@H]2C)cc1	NOMO-1 viab 88 (no result: STK33 kin inh)
COC(=O)c1cccc(NC(=O)COc2cc(C)cc(C)c2)c1	none (no result: PD-1 reversal)
CCN(CCC#N)C(=S)Nc1cc(C(F)(F)F)cc(C(F)(F)F)c1	none (no result: STK33 kin inh)
CC1=C(C(=O)Nc2ccccc2C)C(c2cccc([N+](=O)[O-])c2)n2ncnc2N1 (centres undefined)	none
COC(=O)c1cc(NC(=O)CN(c2ccc(F)c(Cl)c2)S(C)(=O)=O)ccc1Cl	NOMO-1 viab 96 (no result: PD-1 reversal)
C[C@H]1CN([C@@H](C)CO)C(=O)c2cccc(NC(=O)Nc3ccc(C(F)(F)F)cc3)c2O[C@@H]1CN(C)C(=O)Nc1ccc(C(F)(F)F)cc1	NOMO-1 viab 88 (no result: STK33 kin inh)
Cc1ccc(S(=O)(=O)N(C)C[C@H]2Oc3ccc(NC(=O)Nc4ccc(C(F)(F)F)cc4)cc3C(=O)N([C@H](C)CO)C[C@@H]2C)cc1	NOMO-1 viab 126 (no result: STK33 kin inh, PD-1 reversal)
C[C@H](CO)N1C[C@H](C)[C@H](CN(C)Cc2ccc(Cl)c(Cl)c2)Oc2ccc(NC(=O)NC3CCCCC3)cc2CC1=O	NOMO-1 viab 100
CCOC(=O)c1cnc2ccc(OCC)cc2c1N(C)Cc1ccccc1	NOMO-1 viab 96 (no result: STK33 kin inh)
C[C@H](CO)N1C[C@H](C)[C@@H](CN(C)Cc2ccncc2)Oc2ccc(NC(=O)Cc3cn(C)c4ccccc34)cc2C1=O	NOMO-1 viab 92 (no result: STK33 kin inh)
COc1ccc(S(=O)(=O)Nc2cccc3c2O[C@H](CN(C)C(=O)Nc2ccc(F)cc2)[C@@H](C)CN([C@H](C)CO)C3=O)cc1	none
C[C@@H]1CN([C@H](C)CO)C(=O)c2cccc(NC(=O)Nc3ccc(C(F)(F)F)cc3)c2O[C@@H]1CN(C)Cc1ccc(C(F)(F)F)cc1	NOMO-1 viab 111 (no result: STK33 kin inh)
CC(=O)c1cccc(NC(=O)COc2ccccc2C(=O)Nc2ccc3c(c2)oc2ccccc23)c1	none
CC1CCC2(NC1)OC1CC3C4CC=C5CC(O[C@@H]6O[C@H](CO)[C@@H](O[C@@H]7O[C@@H](C)[C@H](O)[C@@H](O)[C@H]7O)[C@H](O)[C@H]6O)CCC5(C)C4CCC3(C)C1C2C (some centres undefined)	none
